High-throughput results (PubChem BioAssay)
In the library only some 5.4% were active in any assay of this set; here they are far more common.
ALR H2O2 inh = blocks human ALR sulfhydryl oxidase activity; hit rate 3.8% among 290,000; inhibition, % (concentration not given with the values); purified ALR, DTT oxidation, H2O2 HRP-luminol luminescence; P55789;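 active = mean replicate inhibition above about 79%, with every replicate also reaching it, limit read from the data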
Target sequence (P55789 whole entry, looked up): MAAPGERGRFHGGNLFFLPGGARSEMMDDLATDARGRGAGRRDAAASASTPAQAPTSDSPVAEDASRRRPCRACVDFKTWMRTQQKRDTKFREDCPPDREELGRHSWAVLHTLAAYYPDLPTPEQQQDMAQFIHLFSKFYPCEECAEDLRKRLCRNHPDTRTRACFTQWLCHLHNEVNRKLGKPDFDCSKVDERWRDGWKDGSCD
rCAG RNA binder = binds r(CAG) RNA repeats | r(CAG) RNA repeat, TO-PRO-1 dye displacement fluorescence | inhibition, % at 3 µM | hit rate 1.3% among 370,000;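 active = inhibition above the plate cutoff, the mean of all test compounds on that plate plus 3 SD, cut at about 35% in these data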;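 also: 0% = DMSO alone and 100% = 100 µM mitoxantrone as full dye displacement; higher means more dye released from RNA so lower well fluorescence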
APOBEC3G inh = inhibitors of human APOBEC3G DNA deaminase; Q9HC16; recombinant A3G, ssDNA deamination FAM/TAMRA fluorescence; inhibition, % at 20 µM; hit rate 0.28% among 330,000; AID 493012;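 active = inhibition of at least 40% at 20 µM, with no more than 30% in the related APOBEC3A deaminase screen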;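 also: plate controls were DMSO wells with A3G for no effect and wells lacking A3G enzyme for full effect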
A3A deaminase = inhibitors of human APOBEC3A DNA deaminase. P31941. recombinant A3A, FAM/TAMRA ssDNA deamination fluorescence. inhibition, % at 20 µM. hit rate 0.41% among 330,000;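 active = at least 40% inhibition at 20 µM here, with at most 30% in a related deaminase screen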;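 also: plate controls were A3A with DMSO for no effect and wells lacking A3A enzyme for full effect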
Target sequence (P31941 whole entry, looked up): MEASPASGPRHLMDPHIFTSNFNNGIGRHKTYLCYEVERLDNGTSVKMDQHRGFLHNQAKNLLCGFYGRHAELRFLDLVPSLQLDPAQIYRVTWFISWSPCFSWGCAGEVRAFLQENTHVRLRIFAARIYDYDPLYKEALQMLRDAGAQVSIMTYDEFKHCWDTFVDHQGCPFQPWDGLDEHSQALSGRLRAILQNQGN
aDG glyco act = increases alpha dystroglycan glycosylation; Pro5-aDG cells, alpha-DG glycosylation AlphaScreen (IIH6); 0% Pro5, 100% B10-LARGE cell signal; activation, % at 10 µM; hit rate 0.22% among 360,000;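 active = activation of at least 8% versus controls, or a plate z-score of at least 8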;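 also: Pro5 are CHO cells carrying HIG-tagged alpha-DG that lacks glycosylation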
PHOSPHO1 block = inhibitors of human PHOSPHO1 phosphatase; Q8TCT1; recombinant PHOSPHO1, absorbance phosphatase assay; inhibition, % at 13.3 µM; hit rate 1.1% among 290,000; in the data active = inhibition above about 60%
Starred values were filed as active, the others as inactive.

CCCCOc1ccc(Br)cc1CSC(=N)N was read as rCAG RNA binder 10, aDG glyco act 4 and PHOSPHO1 block -4.
Screening O=C(CSc1nc2ccccc2s1)N1CCOCC1 returned ALR H2O2 inh 97*, rCAG RNA binder 10, APOBEC3G inh -5, A3A deaminase -3, aDG glyco act 0 and PHOSPHO1 block 14.
For C[C@@H]1CN(C(=O)OC(C)(C)C)CCN1c1ccc(N2CC[C@@H](O)C2)c(C#N)c1 the results were rCAG RNA binder 0.
C/C(=N\Nc1nc(C(C)(C)C)cs1)c1ccccc1 was read as ALR H2O2 inh 98*, rCAG RNA binder -5, APOBEC3G inh -6, A3A deaminase 5 and aDG glyco act 0.
Screening O=C(C1CCN(c2ncnc3c2sc2cccc(F)c23)CC1)N1CCN(C(=O)C2CCCO2)CC1 (centres undefined) returned rCAG RNA binder 7.
Screening Cc1ccc(NC(=O)C2CC(=O)N(c3ccccc3Cl)C2)cc1S(=O)(=O)N1CCOCC1 (centres undefined) returned rCAG RNA binder 3 and aDG glyco act 0.
For COC(=O)C1=C(C)N(Cc2cccc(C(F)(F)F)c2)C(=NCc2cccc(C(F)(F)F)c2)NC1c1ccc(Cl)cc1 (centres undefined) the results were rCAG RNA binder 3.
`CN(C)NC(=S)NC(=O)C12CC3CC(CC(C3)C1)C2` gave ALR H2O2 inh 92*, rCAG RNA binder 3, APOBEC3G inh -5, A3A deaminase 1, aDG glyco act 0 and PHOSPHO1 block 12.
`O=C(CCc1ccc(CCC(=O)c2cccs2)s1)c1cccs1` gave ALR H2O2 inh 92*, rCAG RNA binder 8, APOBEC3G inh -2, A3A deaminase 5, aDG glyco act 0 and PHOSPHO1 block -8.
COC(=O)[C@]12C[C@H](CC(=O)N3CCN(C(=O)c4ccco4)CC3)C(=O)N(Cc3ccccc3)C1=C[C@H](C(C)(C)C)O[C@@H]2C was read as rCAG RNA binder 2.
CCc1nnc(NC(=O)CSc2nnc(COc3ccccc3)n2Cc2ccccc2)s1 was read as ALR H2O2 inh 20, rCAG RNA binder 0, APOBEC3G inh -8, A3A deaminase -1, aDG glyco act 1 and PHOSPHO1 block 60*.
For O=C(Nc1ccn(Cc2ccccc2)n1)c1ccc2c(c1)OCO2 the results were ALR H2O2 inh -3, rCAG RNA binder -1, APOBEC3G inh -1, A3A deaminase 3, aDG glyco act 0 and PHOSPHO1 block 61*.
Screening COc1ccc(/C=N/NC(=O)c2ccccc2O)cc1Cn1cc([N+](=O)[O-])cn1 returned ALR H2O2 inh 8, rCAG RNA binder 4, APOBEC3G inh -3, A3A deaminase -1, aDG glyco act 0 and PHOSPHO1 block 16.
O=C1c2ccccc2C(=O)C12OC2c1cccc2ccccc12 (centres undefined) was read as ALR H2O2 inh 30, rCAG RNA binder 3, APOBEC3G inh 5, A3A deaminase 0, aDG glyco act 0 and PHOSPHO1 block 66*.
Cc1ccsc1/C=C1\SC(N2CC(C)OC(C)C2)=NC1=O (centres undefined) was read as ALR H2O2 inh 100*, rCAG RNA binder -2, APOBEC3G inh -7, A3A deaminase -3, aDG glyco act 0 and PHOSPHO1 block -20.
For Cc1ccc(-n2c(SCC(=O)Nc3ccc(OCc4ccccc4)cc3)nnc2-c2ccco2)cc1 the results were rCAG RNA binder 7.
For Nc1ccc(-c2cc3ccccc3oc2=O)cc1 the results were ALR H2O2 inh 40, rCAG RNA binder -1, APOBEC3G inh -10, A3A deaminase -2 and aDG glyco act 0.
Screening CCN=C1NC(c2ccccc2)C(C(=O)OC)=C(C)N1Cc1ccc(C(F)(F)F)cc1 (centres undefined) returned rCAG RNA binder 8.
Screening C=C(C)CSc1nc2sc3c(c2c(=O)n1C1CCCCC1)CCN(C)C3 returned rCAG RNA binder 2, APOBEC3G inh 0, A3A deaminase -3, aDG glyco act 0 and PHOSPHO1 block 16.
For O=C(Nc1ccc(O)cc1)/C(=C\c1ccncc1)NC(=O)c1ccccc1 the results were ALR H2O2 inh 99*, rCAG RNA binder -1, APOBEC3G inh 2, A3A deaminase 1, aDG glyco act 1 and PHOSPHO1 block 22.
CNc1nc(-c2ccccc2)[n+](-c2ccc(C)cc2)s1 was read as ALR H2O2 inh 58, rCAG RNA binder 2, aDG glyco act 0 and PHOSPHO1 block 90*.
C[C@]12CC[C@H]3C(=CCc4cc(O)ccc43)[C@@H]1CCC2=O was read as ALR H2O2 inh 94*, rCAG RNA binder 4, APOBEC3G inh -2, A3A deaminase -3, aDG glyco act 0 and PHOSPHO1 block 6.
O=C(c1cccc(S(=O)(=O)Nc2ccccc2Cl)c1)N1CCC1 was read as ALR H2O2 inh -13, rCAG RNA binder -1, APOBEC3G inh -8, A3A deaminase 2 and aDG glyco act 0.
CC(=O)Nc1c(O)nc(SCC(=O)Nc2sc3c(c2C#N)CCCCCC3)[nH]c1=O was read as ALR H2O2 inh 98*, rCAG RNA binder 24, APOBEC3G inh -7, A3A deaminase -4, aDG glyco act 0 and PHOSPHO1 block 8.
O=C(O)COc1ccc(/C=C2\SC(=Nc3ccccc3)N(c3ccccc3)C2=O)cc1 was read as ALR H2O2 inh 59, rCAG RNA binder 14, APOBEC3G inh -2, A3A deaminase -1, aDG glyco act 0 and PHOSPHO1 block -13.
For CCC(C(=O)NC1CCCC1)n1c2ccccc2c2nc(=O)cc(C)n21 (centres undefined) the results were rCAG RNA binder -1 and aDG glyco act 0.
Screening CCC(CC)C(=O)N1CCN(c2ccccc2)CC1 returned ALR H2O2 inh 98*, rCAG RNA binder -2, APOBEC3G inh -2, A3A deaminase -2, aDG glyco act 0 and PHOSPHO1 block 28.
`CCC(C)C(=O)Nc1nc(C)c(-c2csc(Nc3cc(Cl)ccc3OC)n2)s1` (centres undefined) gave ALR H2O2 inh -22, rCAG RNA binder 32, APOBEC3G inh -9, A3A deaminase 0, aDG glyco act 1 and PHOSPHO1 block 91*.
For COc1cccc(C=O)c1OCCCOc1cccc2cccnc12 the results were ALR H2O2 inh 97*, rCAG RNA binder -7, APOBEC3G inh 15, A3A deaminase -3, aDG glyco act 0 and PHOSPHO1 block 4.
`Cc1nc(NC(=O)CSc2ccc(-c3nc4ccccc4[nH]3)cn2)sc1C` gave ALR H2O2 inh 99*, rCAG RNA binder -1, APOBEC3G inh -8, A3A deaminase -5, aDG glyco act 1 and PHOSPHO1 block -13.
Screening CC(C)CCc1c(O)nc(SCC(=O)N2CCCCCC2)[nH]c1=O returned ALR H2O2 inh 87*, rCAG RNA binder 0, APOBEC3G inh -6, A3A deaminase -5, aDG glyco act 0 and PHOSPHO1 block 7.
